VLA-4 inh: inhibition in a human VLA-4 binding assay; P13612; VLA-4 expressing cells, ligand binding flow cytometry; inhibition, % (about 7 µM as worked out from the volumes in the protocol); 330,000 tested, 0.2% active; AID 2557; in the data active = inhibition above about 50%
Bfl-1 A1 inh: inhibitors of the anti-apoptotic protein A1, read as caspase activation | MEF A1-2A-BIM cells, Caspase-Glo 3/7 luminescence, 3 h; percent of clofoctol response, vehicle zero | caspase activation, % (no concentration beside the values) | 330,000 tested, 0.066% active;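 active = over half of replicate activation scores above 10%, or exactly half above 10 with the replicate mean above 10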
NTR1 ag: activates human neurotensin receptor 1; NTR1-U2OS beta-arrestin-GFP spot imaging, agonist mode; P30989; activation, % at 20 µM; 330,000 tested, 0.17% active; AID 493036;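 active = activation at or above 40% of the spot to cytoplasm intensity ratio, with at least 20 cells analyzed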;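 also: 0% = DMSO without peptide and 100% = 100 nM NTR1 peptide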
GRK2 aptamer HTS: blocks RNA aptamer binding to human GRK2; P25098; bead flow cytometry, FAM-aptamer displacement from GRK2; inhibition of aptamer binding, % at 10 µM; 330,000 tested, 0.59% active; AID 488847;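 active = inhibition of aptamer binding above 40%, roughly 3 SD of noise, on plates passing a quality check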;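 also: median bead fluorescence of bound FAM aptamer so fluorescent compounds give negative values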
Target sequence (P25098 whole entry, looked up): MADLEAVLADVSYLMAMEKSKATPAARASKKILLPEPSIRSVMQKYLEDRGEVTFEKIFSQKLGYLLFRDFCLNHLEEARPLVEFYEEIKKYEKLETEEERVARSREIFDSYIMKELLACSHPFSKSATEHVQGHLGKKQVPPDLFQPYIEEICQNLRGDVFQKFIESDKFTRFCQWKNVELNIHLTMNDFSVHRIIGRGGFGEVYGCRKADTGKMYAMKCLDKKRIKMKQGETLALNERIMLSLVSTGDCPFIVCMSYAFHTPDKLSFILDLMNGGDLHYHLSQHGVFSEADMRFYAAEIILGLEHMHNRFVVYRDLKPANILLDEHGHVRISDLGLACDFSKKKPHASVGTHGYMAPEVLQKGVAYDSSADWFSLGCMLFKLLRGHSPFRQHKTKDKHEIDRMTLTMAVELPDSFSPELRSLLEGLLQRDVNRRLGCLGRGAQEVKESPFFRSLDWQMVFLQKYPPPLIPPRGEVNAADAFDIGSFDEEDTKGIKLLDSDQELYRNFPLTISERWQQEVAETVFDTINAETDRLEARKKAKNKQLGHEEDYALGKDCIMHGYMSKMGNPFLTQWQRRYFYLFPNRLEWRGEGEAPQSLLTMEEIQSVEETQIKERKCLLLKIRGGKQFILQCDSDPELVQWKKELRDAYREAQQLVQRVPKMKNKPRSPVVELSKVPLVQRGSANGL
B2AR ag: activates human beta-2 adrenergic receptor causing internalization; Am2.2-beta2AR cells, FAP receptor internalization, flow cytometry; response, % (no concentration beside the values); 340,000 tested, 0.43% active; AID 504454;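 active = response above a set limit, near 3 SD of response in nonfluorescent compounds, cut at about 42% in these data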
GRK2 inh confirm: confirmation of human GRK2 inhibitors displacing RNA aptamer. 2,000 tested, 4% active. aptamer displacement, % at 10 µM. AID 504451. shares compounds with GRK2 aptamer HTS. bead-bound GRK2, FAM-aptamer displacement, flow cytometry;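 active = aptamer displacement above 40%, near three times the noise of non-fluorescent compounds, on plates passing quality checks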;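 also: negative values mostly reflect intrinsic compound fluorescence rather than true enhancement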
FAM quench CP1: aptamer fluorescence quenching in GRK2 counter-screen; 2,000 tested, under 10 active; Carboxyfluorescein RNA aptamer on beads, flow cytometry quenching; stronger effect = lower value; fluorescence response (% of DMSO), % at 10 µM; shares compounds with GRK2 aptamer HTS;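 active = compounds that quench the bead-bound fluorescent RNA probe, cutting fluorescence to under half of the solvent control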;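 also: counterscreen run without GRK2 so only probe quenching by compound is measured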
GRK2 confirm 2: confirmation of human GRK2 inhibitors binding RNA aptamer site. shares compounds with GRK2 aptamer HTS. bead-bound GRK2, FAM-aptamer displacement, flow cytometry. inhibition of aptamer binding, % at 10 µM. 360 tested, under 10 active. AID 504782;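 active = inhibition of aptamer binding above 40%, about triple the noise seen with nonglowing compounds, on plates passing quality control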;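 also: negative values mostly come from compounds that fluoresce themselves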
FAM quench SP: counter-screen for GRK2 binding hits: quenchers of fluorescent RNA aptamer; 360 tested, under 10 active; carboxyfluorescein RNA aptamer beads, flow cytometry quenching; stronger effect = lower value; fluorescence response vs DMSO, % at 10 µM; shares compounds with GRK2 aptamer HTS;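 active = response vs DMSO under 50%, meaning signal dropped by over half, treated as fluorescence quencher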;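 also: labelled aptamer on streptavidin beads without GRK2 as a quench counter-screen; 100% = bead fluorescence of DMSO wells and lower means quenching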
* hit, by the source's call; · = no result shown. In the library only some 1.3% were active in any assay of this set; here they are far more common.

SMILES	VLA-4 inh	Bfl-1 A1 inh	NTR1 ag	GRK2 aptamer HTS	B2AR ag	GRK2 inh confirm	FAM quench CP1	others
O=C(O)c1ccc2c(=O)[nH]c(CCl)nc2c1	9	0	-1	3	5	·	·
Cc1noc(/C=C/N(C)C)c1S(=O)(=O)N1CCCC(C(=O)NCc2ccc(Cl)cc2)C1 (stereo unspecified)	16	1	1	2	3	·	·
CCOC(=O)C1CCN(C(=O)C(=O)c2cn(CC(=O)N3CCCCCC3)c3ccccc23)CC1	-14	-1	0	42*	-8	·	·	GRK2 confirm 2=-16;FAM quench SP=103
CCCCn1c(NS(=O)(=O)c2ccc(C)cc2)c(S(=O)(=O)c2ccccc2)c2nc3ccccc3nc21	14	0	·	0	23	-5	97
C=CCN(C(=O)CCC(=O)Nc1cc(C)on1)C(C(=O)NC1CCCC1)c1ccc(C)cc1 (stereo unspecified)	1	0	-1	3	6	·	·
CC(C)[C@H](NC(=O)N1CC(=O)Nc2ccccc21)C(=O)N[C@H](C(=O)O)c1ccccc1	30	1	2	5	2	·	·
Cc1ccc(Cl)cc1NC(=O)C(=O)N/N=C/c1ccc2c(c1)OCO2	7	1	-1	4	-6	·	·
COc1ccc(CNC(=O)COC(=O)c2ccc3c(c2)OCCO3)cc1	11	0	0	58*	2	-4	104
CCN(CC(=O)Nc1ccc(S(=O)(=O)N2CCCC2)cc1)CC(=O)Nc1ccccc1C(F)(F)F	2	0	4	0	9	·	·
CCn1ccnc1CNC(=O)c1ccc(OC2CCN(C(=O)COC)CC2)cc1	-10	·	0	0	2	3	97
COC(=O)c1ccc(-n2c(C)cc(C(=O)CSc3cccc[n+]3[O-])c2C)cc1	0	0	0	0	3	·	·
CN1CCN(S(=O)(=O)c2ccc(NC(=O)C(C)(C)C)cc2)CC1	·	1	0	81*	-4	-4	98
C=CCn1c(SCC(=O)NCC)nc2sc3c(c2c1=O)CCC3	-4	1	0	0	-21	·	·	GRK2 confirm 2=-23;FAM quench SP=101
COCCCn1c(SCC(=O)NC2CCS(=O)(=O)C2)nnc1-c1ccc(Cl)cc1 (stereo unspecified)	0	1	-1	0	6	·	·
CN(C)S(=O)(=O)n1cnc(C(CCO)c2ncn(S(=O)(=O)N(C)C)c2CCCO)c1 (stereo unspecified)	22	-1	0	40	-2	3	22*
CCC(=O)c1cc(Br)ccc1OCC(=O)N1CCN(S(=O)(=O)c2ccccc2)CC1	·	·	·	·	6	·	·
CCN=C1S/C(=C\c2ccc(-c3cccc(C(=O)O)c3)o2)C(=O)N1CC	-2	-4	0	34	7	5	83
COC(=O)C1=C(C)N=c2s/c(=C/c3cccs3)c(=O)n2C1c1cccs1 (stereo unspecified)	20	1	0	56*	-1	-3	98
CCOC(=O)C1CCN(C(=O)COC(=O)c2ccccc2OCC)CC1	-14	0	0	1	0	·	·
CC(=O)Nc1cc(S(=O)(=O)Nc2cccc(C)c2)c(C)cc1C	7	-1	-1	1	1	·	·
Cc1ccc(C(=O)NCC(=O)OCc2c(F)cccc2Cl)s1	15	-1	0	1	-2	·	·
CCC(=O)N1c2ccc(S(=O)(=O)CCC(=O)NCc3cccs3)cc2CC1C (stereo unspecified)	-17	0	0	0	-13	·	·	GRK2 confirm 2=-9;FAM quench SP=101
COc1cccc(-c2ccc(NC(=O)C3CCCN(CCCn4nc(C)cc4C)C3)cc2)c1 (stereo unspecified)	-86	0	2	7	9	·	·
COc1ccccc1NC(=O)NCCCl	18	0	0	60*	5	·	·	GRK2 confirm 2=-31;FAM quench SP=98
CC(C)(C)NC(=O)COC(=O)CCC(=O)c1ccc(F)cc1	5	1	-1	99*	-3	0	101
SMILES	VLA-4 inh	Bfl-1 A1 inh	NTR1 ag	GRK2 aptamer HTS	B2AR ag	GRK2 inh confirm	FAM quench CP1	others
COc1cc(/C=N/NC(=O)c2ccc(N)cc2)ccc1OC(=O)c1cccc(C)c1	4	1	11	0	2	·	·
Cc1cccc(CC(=O)N2CCC(n3nccc3NC(=O)C3CC3)CC2)c1	-3	2	0	0	-6	·	·
COc1ccc(NC(=O)N(C)C[C@H]2Oc3c(NC(=O)C4CC4)cccc3C(=O)N([C@H](C)CO)C[C@@H]2C)cc1	-1	0	9	3	0	·	·
COC(=O)[C@H](CC(C)C)NC(=O)Cn1cnc(C(=O)Nc2ccc(C)c(C)c2)n1	·	·	0	2	12	·	·
COc1ccc(S(=O)(=O)N2CCN(C(=O)c3cc4c(s3)CCC4)CC2)cc1	-6	-1	1	82*	-3	25	109
O=S(=O)(c1ccsc1)N1CC=C(c2ccccc2)CC1	4	0	4	0	10	·	·
Cc1cccc(NC(=O)CCS(=O)(=O)c2ccc(Br)cc2)c1	2	0	0	3	1	·	·
Cc1ccc2c(c1)/C(=C/c1ccco1)C(=O)N2	4	0	1	94*	-3	0	98
COc1cccc(OC)c1C(=O)n1nc(C)cc1C	1	-2	1	15	4	-2	102
COc1ccc([C@@H]2CC=C(C(=O)O)[C@H](c3ccc(Cl)cc3)N2S(=O)(=O)c2ccc(Cl)cc2)cc1	0	0	11	49*	2	-6	101
CC(=O)c1cn(CC(=O)Nc2ccccc2Cl)c2ccccc12	-2	0	-1	0	-4	·	·
N=c1c(-c2nc3ccccc3[nH]2)cc(C(=O)c2ccco2)nn1-c1ccccc1	-14	0	6	2	-14	·	·
CC(=O)N1CCc2cc(S(=O)(=O)CCC(=O)NCc3cccs3)ccc21	-6	1	0	2	-12	·	·	GRK2 confirm 2=10;FAM quench SP=99
COc1ccc(NC(=O)COC(=O)CNC(=O)c2cc(OC)c(OC)c(OC)c2)cc1	10	0	-1	0	3	·	·
CC(=O)Nc1nc(-c2ccc3c(c2)CC(C)N3C(=O)C2CC2)c(C)s1 (stereo unspecified)	-11	0	-1	1	10	·	·

Screens (PubChem BioAssay)
